# Experimental data: PubChem BioAssay (NCATS)
# Several values for one entry are separate records, joined by “and”; a condition that tells them apart may be missing. Identical values can stand only once. Records with an inconclusive call do not appear. The source holds several records for some structures; these can differ, active in one and inactive in another. Activity calls are given as the source filed them. Calls come from the whole dose curve; as a rule, active = well fitted curve in the direction sought with a large enough effect; inconclusive = small, poorly fitted or top-dose-only effect, or another doubt; inactive = no such curve, though single readings can be large; an effect the other way counts as inactive or inconclusive.
# Tests used:
# [1] = Viability qHTS for spleen associated tyrosine kinase inhibitor (SYKi) drug resistant MV4-11 cells (AID 1963824); note: nearly all actives have a fitted effect of over 35% in size
# How it was run: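 SYK inhibitor-resistant MV4-11 AML cells, 500 per well, added to predispensed compounds and incubated 72 hr at 37 C, 5% CO2. Viability measured by CellTiter-Glo luminescence after 10 min at room temperature.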
# [2] = Quantitative highthroughput screen to assess conditional lethalithy of NOMO1 cells grown in RPMI1640 with untreated serum (RPMI+s) (AID 1963876); note: nearly all actives have a fitted effect of over 35% in size;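 for Viability: 100% = DMSO wells and 0% = empty wells without cells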
# How it was run: (§1)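 Each medium arm—HPLM with 10% dialyzed FBS, or RPMI1640 with 5 mM glucose and 10% untreated or dialyzed FBS—was screened against an 11-point, 3-fold compound titration for 48 h at 37 °C, with CellTiter-Glo luminescence as endpoint.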
# [3] = Quantitative highthroughput screen to assess conditional lethalithy of NOMO1 cells grown in RPMI1640 with dialyzed fetal bovine serum (RPMI+ds) (AID 1963877); note: nearly all actives have a fitted effect of over 30% in size;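 for Viability: series mostly up to about 46 µM; 100% = DMSO control wells and 0% = empty wells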
# How it was run: as §1
# [4] = Quantitative highthroughput screen to assess conditional lethalithy of NOMO1 cells grown in Human Plasma-Like Medium with dialyzed fetal bovine serum (HPLM+ds) (AID 1963878); note: nearly all actives have a fitted effect of over 35% in size;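 for Viability: 100% = DMSO wells and 0% = empty wells on each plate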
# How it was run: as §1
# [5] = Quantitative highthroughput screen to assess conditional lethalithy of P12 Ichikawa cells grown in Human Plasma-Like Medium with dialyzed fetal bovine serum (HPLM+ds) (AID 1963879); details: Potency: viability; note: nearly all actives have a fitted effect of over 35% in size; for Viability: series mostly up to about 46 µM
# How it was run: as §1
# [6] = Quantitative highthroughput screen to assess conditional lethalithy of P12 Ichikawa cells grown in RPMI1640 with dialyzed fetal bovine serum (RPMI+ds) (AID 1963880); details: Potency: P12-Ichikawa viability; note: nearly all actives have a fitted effect of over 35% in size;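 for Viability: 100% = DMSO wells and 0% = empty wells on each plate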
# How it was run: as §1
# [7] = Quantitative highthroughput screen to assess conditional lethalithy of P12 Ichikawa cells grown in RPMI1640 with untreated serum (RPMI+s) (AID 1963881); details: Potency: viability; note: nearly all actives have a fitted effect of over 35% in size;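 for Viability: series mostly up to about 46 µM; 100% = DMSO wells and 0% = empty wells without cells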
# How it was run: as §1
# [8] = Quantitative highthroughput screen to assess conditional lethalithy of SEM cells grown in Human Plasma-Like Medium with dialyzed fetal bovine serum (HPLM+ds) (AID 1963882); note: nearly all actives have a fitted effect of over 35% in size; for Viability: series mostly up to about 46 µM
# How it was run: as §1
# [9] = Quantitative highthroughput screen to assess conditional lethalithy of SEM cells grown in RPMI1640 with unreated serum (RPMI+s) (AID 1963883); note: nearly all actives have a fitted effect of over 35% in size;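 for Viability: 100% = DMSO wells and 0% = empty wells without cells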
# How it was run: as §1
# [10] = Quantitative highthroughput screen to assess conditional lethalithy of SEM cells grown in RPMI1640 with dialyzed fetal bovine serum (RPMI+ds) (AID 1963884); note: nearly all actives have a fitted effect of over 35% in size;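 for Viability: series mostly up to about 46 µM; 100% = DMSO control wells and 0% = empty wells without cells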
# How it was run: as §1
# [11] = Cellular viability qHTS for adrenocortical cancer (ACC) cell line SW-13 (AID 1963989); details: SW-13 ACC cells viability, CellTiter-Glo, 48 h; activity (max response): stronger effect = lower value; note: nearly all actives have a fitted effect of over 65% in size;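 for activity (max response): cells grown in serum-free medium with ITS supplement; % is set by controls: 0 for no effect and ±100 for the full control effect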
# How it was run: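 Luminescent ATP read-out (CellTiter-Glo, 20 min at room temperature) measured metabolically competent SW-13 cells after 48 h compound treatment. Final concentrations spanned up to 46 uM; bortezomib served as positive control.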
# [12] = Cellular viability qHTS for adrenocortical cancer (ACC) cell line NCI-H295R (AID 1963990); note: nearly all actives have a fitted effect of over 60% in size
# How it was run: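 IC50 and maximal efficacy derive from four-parameter logistic modelling of titration curves, with reads scaled between DMSO-only wells (0%) and doxorubicin hydrochloride (100% inhibition). Compounds spanned up to 46 uM over 48 h.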
# Potency is the fitted concentration of half-maximal effect.
Structure (SMILES),Potency [1],Potency [2],Potency [3],Potency [4],Potency [5],Potency [6],Potency [7],Potency [8],Potency [9],Potency [10],activity (max response) [11],Potency [12],Potency [11]
NC(=O)c1ccc(-c2nc(-c3ccc4c(c3)OCO4)c(-c3ccccn3)[nH]2)cc1,11.6 µM (active),inactive,inactive,inactive,inactive,inactive,inactive,inactive,inactive,inactive,-5.02% (inactive),inactive,
COc1ccc2c(c1OC)C(=O)OC2[C@H]1c2c(cc3c(c2OC)OCO3)CCN1C (stereo partly drawn),23.5 µM (active),296 nM (active),332 nM (active),148 nM (active),469 nM (active),590 nM (active),418 nM (active),235 nM (active),118 nM (active),187 nM (active),,,22400 nM (active)
O=c1cc(-c2ccc(O)c(O)c2)oc2cc(O)cc(O)c12,7.42 µM (active),inactive,inactive,inactive,inactive,inactive,inactive,inactive,,inactive,,inactive,
C[C@@]12O[C@@H](C[C@]1(O)CO)n1c3ccccc3c3c4c(c5c6ccccc6n2c5c31)CNC4=O,0.0074 µM (active),1320 nM (active),1320 nM (active),833 nM (active),935 nM (active),833 nM (active),662 nM (active),166 nM (active),46.9 nM (active),105 nM (active),,,2820 nM (active)
CC(C)NCC(O)c1ccc(O)c(O)c1 (stereo not drawn),inactive,5900 nM (active),7430 nM (active),4690 nM (active),6620 nM (active),9350 nM (active),7430 nM (active),,,,9.6% (inactive) and -17.4% (inactive),,
Cc1ccc(C)c(OCCCC(C)(C)C(=O)O)c1,inactive and 14.8 µM (active),inactive,inactive,inactive,inactive,inactive,inactive,inactive,inactive,inactive,2.23% (inactive) and -5.29% (inactive),inactive,
O=C(O)CCc1ccc(NCc2cccc(Oc3ccccc3)c2)cc1,16.4 µM (active),inactive,inactive,inactive,inactive,inactive,inactive,,inactive,,-8.89% (inactive),inactive,
Nc1ccn([C@@H]2C(F)=C(CO)[C@@H](O)[C@H]2O)c(=O)n1,1.03 µM (active),5240 nM (active),2950 nM (active),2630 nM (active),1660 nM (active),,,,,1480 nM (active),,,
CCCCc1ccc(NS(=O)(=O)c2ccc(C)c(C(=O)N3CCN(c4cccc(C)c4C)CC3)c2)cc1,42.8 µM (active),inactive,inactive,inactive,inactive,inactive,,inactive,inactive,inactive,,44700 nM (active),
CCNC(=O)c1cc2c(-c3cc(OCCN4CCCC4)c(Cl)cc3Cl)nc(N)nc2s1,0.162 µM (active),3720 nM (active),4690 nM (active),4180 nM (active),,,,2960 nM (active),,2350 nM (active),,2540 nM (active),1600 nM (active)
Oc1cccc(-c2nc(N3CCOCC3)c3oc4ncccc4c3n2)c1,0.525 µM (active),inactive,inactive,inactive,,inactive,inactive,15200 nM (active),,7620 nM (active),,,
CCS(=O)(=O)N1CC(CC#N)(n2cc(-c3ncnc4[nH]ccc34)cn2)C1,16.4 µM (active) and 10.5 µM (active),inactive,inactive,,inactive,inactive,inactive,,,,,,
COc1cccc(-c2cc(=O)c3ccccc3o2)c1N,18.4 µM (active),inactive,inactive,inactive,inactive,,inactive,inactive,,inactive,0.813% (inactive),inactive,
COc1ccc(-c2ccc3c(N4CCOCC4)nc(N4C[C@@H](C)O[C@@H](C)C4)nc3n2)cc1CO,1.32 µM (active),2960 nM (active),4690 nM (active),1320 nM (active),,1870 nM (active),1050 nM (active),,1870 nM (active),2640 nM (active),,631 nM (active),
CCc1cncnc1N1CCN(Cc2nc3ccc(C(F)(F)F)cc3[nH]2)CC1,5.9 µM (active),inactive,inactive,inactive,,,,,,,,17800 nM (active),
Cc1ccccc1C(C(=O)NC1CCCCC1)N(C(=O)CNc1ccc(C#N)cc1)c1cccc(F)c1 (stereo not drawn),inactive,inactive,inactive,inactive,inactive,,,inactive,inactive,inactive,-0.757% (inactive),inactive,
Clc1ccc(C(c2ccc(Cl)cc2)n2cc[n+](CC(OCc3ccc(Cl)cc3Cl)c3ccc(Cl)cc3Cl)c2)cc1 (stereo not drawn),1.86 µM (active),20900 nM (active),26400 nM (active),26400 nM (active),,,20900 nM (active),16600 nM (active),13200 nM (active),20900 nM (active),,8910 nM (active),5010 nM (active)
COc1ccc(CC2SC(=O)NC2=O)cc1C(=O)NCc1ccc(C(F)(F)F)cc1 (stereo not drawn),18.6 µM (active),inactive,inactive,inactive,,inactive,inactive,,,,-17.2% (inactive),,
